Source: PubChem BioAssay (NCATS)
Records with an inconclusive call do not appear. Activity calls are given as the source filed them. Calls follow the shape of the dose curve; as a rule, active = well fitted curve in the direction sought with a large enough effect; inconclusive = small, poorly fitted or top-dose-only effect, or another doubt; inactive = no such curve, though single readings can be large; an effect the other way counts as inactive or inconclusive.

Columns and labels:
CRL-7250 = normal cell line; test: Cytotoxic Profiling of Annotated Libraries Using Quantitative High-Throughput Screening (AID 1296008); conditions: Five cell lines viability, CellTiter-Glo ATP luminescence, 48-72 h; max response: hits give low values; also: nearly all actives have a fitted effect of over 60% in size; as to max response: % is scaled to controls: 0 for no effect and ±100 for the full control effect
How it was run: (§1)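 Cytotoxicity was measured as CellTiter-Glo ATP luminescence, read after 10 min at room temperature. Compound treatment of the cells lasted 48 or 72 hr at 37 degrees Celsius in a qHTS format.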

HaCat [1] = test: as above; conditions: Five cell lines viability, CellTiter-Glo ATP luminescence, 48-72 h; max response: hits give low values
How it was run: as §1

KB-3-1 = test: as above; conditions: Five cell lines viability, CellTiter-Glo ATP luminescence, 48-72 h; max response: hits give low values
How it was run: as §1

NIH3T3 [2] = test: as above; conditions: Five cell lines viability, CellTiter-Glo ATP luminescence, 48-72 h; max response: hits give low values
How it was run: as §1

HACAT [3] = test: qHTS assay to identify novel small-molecules to repurpose for Merkel cell carcinoma treatment (AID 1296009); conditions: MCC and control cell lines, CellTiter-Glo viability, 72 h; at 44.8 µM (top of the series) unless noted; also: nearly all actives have a fitted effect of over 60% in size
How it was run: (§2)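 Cell viability, measured as CellTiter-Glo luminescence, was normalized between DMSO and no-cell wells. The cells had been exposed to 8- or 11-point compound dilutions for 72 hr at 37 degree celsius.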

C33A = test: Primary qHTS to identify gynecologic anti-cancer compounds using libraries of approved drugs and bioactive compounds (AID 1345084); conditions: Gynecologic cancer cell panel viability, ATPlite luminescence, 48 h; series mostly up to 57.5 µM; also: % is scaled to controls: 0 for no effect and ±100 for the full control effect; nearly all actives have a fitted effect of over 55% in size
How it was run: (§3)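 ATP-based viability (ATPlite), 1,000 cells/well, 16 h pre-incubation, 48 h compound at 37 C, 5% CO2, 15 min RT before read.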

CAOV3 = test: as above; conditions: Gynecologic cancer cell panel viability, ATPlite luminescence, 48 h; series mostly up to 57.5 µM
How it was run: as §3

CASKI = test: as above; conditions: Gynecologic cancer cell panel viability, ATPlite luminescence, 48 h; series mostly up to 57.5 µM
How it was run: as §3

Es-2 = test: as above; conditions: Gynecologic cancer cell panel viability, ATPlite luminescence, 48 h; series mostly up to 57.5 µM
How it was run: as §3

HeLa = test: as above; conditions: Gynecologic cancer cell panel viability, ATPlite luminescence, 48 h; series mostly up to 57.5 µM
How it was run: as §3

Hek293T = test: as above; conditions: Gynecologic cancer cell panel viability, ATPlite luminescence, 48 h, control line for the selectivity index; series mostly up to 57.5 µM
How it was run: as §3

JEG-3 = test: as above; conditions: Gynecologic cancer cell panel viability, ATPlite luminescence, 48 h; series mostly up to 57.5 µM
How it was run: as §3

OV90 = test: as above; conditions: Gynecologic cancer cell panel viability, ATPlite luminescence, 48 h; series mostly up to 57.5 µM
How it was run: as §3

NIH3T3 [4] = test: qHTS assay to identify novel small-molecules to repurpose for Merkel cell carcinoma treatment (AID 1296009); conditions: MCC and control cell lines, CellTiter-Glo viability, 72 h; series mostly up to 44.8 µM; also: nearly all actives have a fitted effect of over 60% in size
How it was run: as §2

Fc1ccc(N2CCN(CCC3OCCc4ccccc43)CC2)cc1 (stereo not given)
inactive: max response (CRL-7250) -11.3% | outcome (HaCat [1]) | max response (KB-3-1) -21.6% | max response (NIH3T3 [2]) -0.639% | outcome (HACAT [3]) | Potency (C33A) | Potency (CAOV3) | Potency (CASKI) | Potency (Es-2) | Potency (HeLa) | Potency (Hek293T) | Potency (JEG-3) | Potency (OV90)

O=C(NCCCN1CCC2(CC1)OCc1ccccc12)[C@H]1CCCN1Cc1ccccc1
inactive: outcome (CRL-7250) | outcome (HaCat [1]) | max response (KB-3-1) -7.1% | max response (NIH3T3 [2]) 4.93% | outcome (HACAT [3]) | Potency (C33A) | Potency (CAOV3) | Potency (CASKI) | Potency (Es-2) | Potency (HeLa) | Potency (Hek293T) | Potency (JEG-3) | Potency (OV90)

C=C1CCCC2(C)CCC(C(C)(C)OC3OC(C)C(O)C(O)C3OC(=O)/C(C)=C\C)CC12 (stereo not given)
inactive: max response (CRL-7250) 3.11% | outcome (HaCat [1]) | max response (KB-3-1) -8.14% | outcome (NIH3T3 [2]) | outcome (HACAT [3]) inactive [at 17.4 µM] | Potency (C33A) | Potency (CAOV3) | Potency (CASKI) | Potency (Es-2) | Potency (HeLa) | Potency (Hek293T) | Potency (JEG-3) | Potency (OV90)

CC1(C)CCCC2(C)C1C(OC(=O)/C=C/C=C/C=O)C=C1COC(=O)C12O (stereo not given)
inactive: max response (CRL-7250) -21.2% | outcome (HaCat [1]) | outcome (KB-3-1) | max response (NIH3T3 [2]) -7.98% | outcome (HACAT [3]) inactive [at 17.4 µM] | Potency (C33A) | Potency (CAOV3) | Potency (CASKI) | Potency (Es-2) | Potency (HeLa) | Potency (Hek293T) | Potency (JEG-3) | Potency (OV90)

C=C1CC[C@@H](O)[C@]2(C)CC[C@H]3C(=C)C(=O)O[C@@H]3[C@@H]12
inactive: max response (CRL-7250) -3.82% | outcome (HaCat [1]) | outcome (KB-3-1) | max response (NIH3T3 [2]) -16.6% | outcome (HACAT [3]) | Potency (C33A) | Potency (CAOV3) | Potency (CASKI) | Potency (Es-2) | Potency (HeLa) | Potency (Hek293T) | Potency (JEG-3) | Potency (OV90)

O=C1COC2(CCN(S(=O)(=O)c3ccc(-c4ccc5cccnc5c4)cc3)CC2)CN1C1CC1
inactive: max response (CRL-7250) -2.24% | outcome (HaCat [1]) | max response (KB-3-1) 7.72% | max response (NIH3T3 [2]) -10.8% | outcome (HACAT [3]) | Potency (C33A) | Potency (CAOV3) | Potency (CASKI) | Potency (Es-2) | Potency (HeLa) | Potency (Hek293T) | Potency (JEG-3)

C/C=C(/C=C(C)/C=C/C=C/C=C(\C)C(=O)C12OC1C(O)(CCO)NC2=O)C(=O)OC (stereo not given)
inactive: max response (CRL-7250) -6.59% | outcome (HaCat [1]) | outcome (KB-3-1) | max response (NIH3T3 [2]) -1.05% | outcome (HACAT [3]) inactive [at 17.4 µM] | Potency (C33A) | Potency (CAOV3) | Potency (CASKI) | Potency (Es-2) | Potency (HeLa) | Potency (Hek293T) | Potency (JEG-3) | Potency (OV90)

Cc1nc2cc(C(=O)NCc3ccccn3)nn2c(C)c1Cc1cccc(Cl)c1
inactive: outcome (CRL-7250) | outcome (HaCat [1]) | max response (KB-3-1) -9.98% | max response (NIH3T3 [2]) 3.03% | outcome (HACAT [3]) | Potency (C33A) | Potency (CAOV3) | Potency (CASKI) | Potency (Es-2) | Potency (HeLa) | Potency (Hek293T) | Potency (JEG-3)

O=C(Nc1ccccc1C(=O)Nc1ccc(CCO)cc1)c1ccc([N+](=O)[O-])cc1
inactive: max response (CRL-7250) -0.113% | outcome (HaCat [1]) | outcome (KB-3-1) | outcome (NIH3T3 [2]) | outcome (HACAT [3]) | Potency (NIH3T3 [4]) | Potency (C33A) | Potency (CASKI) | Potency (Es-2) | Potency (HeLa) | Potency (Hek293T) | Potency (JEG-3) | Potency (OV90)

CCC(CC)Nc1nc(C)c(-c2ccc(OC(F)(F)F)cc2OC)nc1OC
inactive: max response (CRL-7250) -15% | outcome (HaCat [1]) | max response (KB-3-1) 0.138% | max response (NIH3T3 [2]) 0.268% | outcome (HACAT [3]) | Potency (C33A) | Potency (CAOV3) | Potency (CASKI) | Potency (Es-2) | Potency (HeLa) | Potency (Hek293T) | Potency (JEG-3) | Potency (OV90)

O=C(NC[C@H]1CN(c2ccc(N3CCOCC3=O)cc2)C(=O)O1)c1ccc(Cl)s1
inactive: max response (CRL-7250) 0.206% | outcome (HaCat [1]) | max response (KB-3-1) -11.5% | max response (NIH3T3 [2]) -0.938% | outcome (HACAT [3]) | Potency (C33A) | Potency (CAOV3) | Potency (CASKI) | Potency (Es-2) | Potency (HeLa) | Potency (Hek293T) | Potency (JEG-3) | Potency (OV90)

O=C(NCc1ccc(OC(F)(F)F)cc1)C1c2c(F)cccc2C(=O)N1CCc1ccccn1 (stereo not given)
inactive: max response (CRL-7250) -3.88% | outcome (HaCat [1]) | max response (KB-3-1) 4.96% | max response (NIH3T3 [2]) -2.89% | outcome (HACAT [3]) | Potency (C33A) | Potency (CAOV3) | Potency (CASKI) | Potency (Es-2) | Potency (HeLa) | Potency (Hek293T) | Potency (JEG-3) | Potency (OV90)

Cc1nc(C(=O)N2CCC[C@H]2Cc2nnc(-c3ccccc3)o2)c(-c2ccccc2F)s1
inactive: outcome (CRL-7250) | outcome (HaCat [1]) | outcome (KB-3-1) | max response (NIH3T3 [2]) 4.09% | outcome (HACAT [3]) | Potency (C33A) | Potency (CAOV3) | Potency (CASKI) | Potency (Es-2) | Potency (HeLa) | Potency (Hek293T) | Potency (JEG-3) | Potency (OV90)

CC(NCCCc1cccc(C(F)(F)F)c1)c1cccc2ccccc12 (stereo not given)
inactive: max response (CRL-7250) 1.05% | outcome (HaCat [1]) | max response (KB-3-1) -6.75% | max response (NIH3T3 [2]) 3.68% | outcome (HACAT [3]) inactive [at 17.4 µM] | Potency (C33A) | Potency (CAOV3) | Potency (CASKI) | Potency (Es-2) | Potency (HeLa) | Potency (Hek293T) | Potency (JEG-3) | Potency (OV90)
